# Shown are actives, neighbours in structure and some others; about 2.8% of the full set was active somewhere.
# POLK inh = qHTS for Inhibitors of Polymerase Kappa | DNA polymerase kappa (Homo sapiens), Q9UBT6 | 400,000 tested, 0.53% active | purified Pol kappa, fluorescent DNA synthesis assay, 10 min | AID 588579, 2011 | Potency, µM (highest dose often 107 µM), inactives show at the highest dose activity, negative = inhibition, usual class: inhibitors; further: potency means the concentration at half of the fitted maximal effect; on the % scale 0 is the no-effect control and ±100 the full control effect
#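 Kinetic fluorescence readout at 0 and 10 min followed reaction start with substrate at 50 nM final. Beforehand, enzyme (10 nM Pol kappa) stood 15 min with compound at room temperature; buffer-only wells were negative controls.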
# POLI inh = qHTS for Inhibitors of Polymerase Iota; DNA polymerase iota (Homo sapiens), Q9UNA4; Pol iota fluorescent replication assay, 10 min; Potency, µM (titrated, usually from 115 µM), without a hit: top-dose activity, negative = inhibition, hits mostly inhibitors; 390,000 tested, 1% active; further: potency means the concentration at half of the fitted maximal effect
#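 Fluorescent replication assay read twice, at 0 min and 10 min after adding 50 nM (final) substrate. Enzyme (10 nM) and compounds were first incubated 15 min at room temperature; enzyme-free buffer wells were negative controls.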
# PI5P4K alpha inh = qHTS for Inhibitors of phosphatidylinositol 5-phosphate 4-kinase (PI5P4K) | PI5P4Kalpha enzyme, ADP-Glo luminescence, 60 min; hits give low values | 330,000 tested, 1.2% active | max response, %; active means max response of -50% or lower; inconclusive means between -30% and -50%; inactive means -30% or higher; further: value at the top dose of about 77 µM; on the % scale 0 is the no-effect control and ±100 the full control effect
#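 Single end-point luminescence (ADP-Glo) quantified ADP from PI5P4Kalpha turnover; ATP 5 microM final, 1 h at RT, 0.1% CHAPS and 0.28 mM EGTA in HEPES pH 7.4.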
# WRN helicase inh = qHTS for Inhibitors of WRN Helicase | Potency, µM (series often up to 114 µM), inactives show top-dose activity change, negative = inhibition, most hits filed as inhibitors | 360,000 tested, 0.46% active | WRN helicase unwinding, fluorescent forked duplex, kinetic | AID 651768, 2012; further: potency means the concentration at half of the fitted maximal effect; on the % scale 0 is the no-effect control and ±100 the full control effect; nearly all actives have a fitted effect of over 55% in size
# Target sequence (Q14191 whole entry, looked up): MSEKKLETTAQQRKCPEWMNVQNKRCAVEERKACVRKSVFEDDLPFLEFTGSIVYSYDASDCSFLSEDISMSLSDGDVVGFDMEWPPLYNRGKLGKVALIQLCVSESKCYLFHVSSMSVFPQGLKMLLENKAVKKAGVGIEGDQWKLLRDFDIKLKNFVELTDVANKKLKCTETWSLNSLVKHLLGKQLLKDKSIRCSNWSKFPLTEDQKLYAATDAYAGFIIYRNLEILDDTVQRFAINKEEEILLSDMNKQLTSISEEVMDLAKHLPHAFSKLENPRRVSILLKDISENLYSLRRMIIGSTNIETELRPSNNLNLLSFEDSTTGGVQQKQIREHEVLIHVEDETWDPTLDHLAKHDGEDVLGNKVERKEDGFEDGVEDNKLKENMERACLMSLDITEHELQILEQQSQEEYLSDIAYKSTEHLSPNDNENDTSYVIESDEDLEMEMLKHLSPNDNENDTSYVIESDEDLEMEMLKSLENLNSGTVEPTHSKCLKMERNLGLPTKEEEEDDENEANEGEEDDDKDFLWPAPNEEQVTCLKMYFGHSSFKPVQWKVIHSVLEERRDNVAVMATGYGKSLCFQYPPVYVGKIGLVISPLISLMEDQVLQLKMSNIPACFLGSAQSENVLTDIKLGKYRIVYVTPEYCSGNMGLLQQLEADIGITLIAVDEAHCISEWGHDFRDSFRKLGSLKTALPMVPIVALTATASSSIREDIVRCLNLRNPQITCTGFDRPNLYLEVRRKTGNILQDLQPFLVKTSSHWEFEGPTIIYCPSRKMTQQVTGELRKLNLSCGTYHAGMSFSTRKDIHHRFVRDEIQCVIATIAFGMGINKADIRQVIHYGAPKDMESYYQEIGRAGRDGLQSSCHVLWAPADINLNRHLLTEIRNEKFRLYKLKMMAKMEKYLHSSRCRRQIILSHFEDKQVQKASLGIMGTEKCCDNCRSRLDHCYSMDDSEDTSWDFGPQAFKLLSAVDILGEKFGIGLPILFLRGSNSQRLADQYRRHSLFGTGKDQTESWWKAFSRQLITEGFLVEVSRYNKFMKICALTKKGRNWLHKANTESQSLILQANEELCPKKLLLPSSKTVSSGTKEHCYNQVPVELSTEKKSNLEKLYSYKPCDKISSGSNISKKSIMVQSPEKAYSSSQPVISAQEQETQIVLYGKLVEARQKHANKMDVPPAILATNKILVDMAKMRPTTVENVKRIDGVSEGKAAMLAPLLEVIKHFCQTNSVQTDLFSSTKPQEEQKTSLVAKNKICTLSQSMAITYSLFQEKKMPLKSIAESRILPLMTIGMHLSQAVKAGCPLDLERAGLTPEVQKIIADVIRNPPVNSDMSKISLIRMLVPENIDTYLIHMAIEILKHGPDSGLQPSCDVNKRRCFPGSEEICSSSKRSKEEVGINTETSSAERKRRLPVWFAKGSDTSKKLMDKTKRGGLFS
#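 WRN at 20 nM final preincubated with compound 15 min at room temperature; reaction started with 100 nM fluorophore/quencher forked duplex oligonucleotide and 2 mM ATP final. Unwinding followed kinetically by red fluorescence (ex 525, em 598 nm).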
# POLH inh = qHTS for Inhibitors of Polymerase Eta; DNA polymerase eta (Homo sapiens), Q9Y253; recombinant Pol eta, fluorescent DNA replication assay; Potency, µM (doses to about 114 µM), for the others: at the highest dose activity change, negative = inhibition, usual class: inhibitors; 390,000 tested, 1.2% active; AID 588591, 2011; further: potency means the concentration at half of the fitted maximal effect; on the % scale 0 is the no-effect control and ±100 the full control effect
#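 Fluorescent replication assay: 50 nM final substrate added after a 15 min room-temperature compound preincubation with 10 nM enzyme. Signal taken at 0 min and again at 10 min.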
# Pol beta inh = qHTS Assay for Inhibitors of DNA Polymerase Beta. P06746. Pol beta primer extension/strand displacement, fluorescence kinetic. Potency, µM (series often up to 114 µM), for the others: at the top dose activity change, negative = inhibition, most hits filed as inhibitors. 340,000 tested, 1.3% active; further: potency means the concentration at half of the fitted maximal effect; on the % scale 0 is the no-effect control and ±100 the full control effect
#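 Curves were derived by four-parameter Hill fits of normalized qHTS data. The kinetic fluorescent primer-extension read was taken at 0 and 10 min after 50 nM substrate, following a 15 min room-temperature preincubation of 10 nM enzyme with compounds.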
# * marks the source's active call; other numbers are inactive results; ? = inconclusive; / = no result given; [ ] = remark or other dose. Unless noted, the call rests on the fitted dose curve; in most records, active means well fitted curve in the direction sought with a large enough effect; inconclusive means small, poorly fitted or top-dose-only effect, or another doubt; inactive means no such curve, though single readings can be large; an effect the other way counts as inactive or inconclusive.
SMILES,POLK inh,POLI inh,PI5P4K alpha inh,WRN helicase inh,POLH inh,Pol beta inh
NS(=O)(=O)c1ccc2c(c1)C(=NO)c1cc(S(N)(=O)=O)ccc1-2,4.1%,24.7%,-7.8,19.4%,-12.5%,?
Nc1nc(NCc2ccccc2Cl)c2[nH]cnc2n1,-6.4%,2.5%,/,/,/,/
COc1cccc(NS(=O)(=O)c2ccc3[nH]cc(C(=O)N(C)Cc4ccco4)c(=O)c3c2)c1,?,79.4µM*,/,-14.9%,?,?
COC(=O)/C=C/COc1ccccc1[N+](=O)[O-],3.5%,-23.6%,-67.4*,-2.3%,-15.4%,?
COC(=O)C[C@@H]1CC[C@H](NS(=O)(=O)c2cccc(F)c2)[C@@H](CO)O1,/,/,-0.5,2.4%,/,/
Cc1no[n+]([O-])c1COc1cccc(/C=N/Nc2nncn2N)c1,-11.0%,20µM*,-14.8,5.0%[11.6 µM],-16.6%,?
O=C(CCc1nc2sc3c(c2c(=O)[nH]1)CCCC3)NCCc1ccc(F)cc1,-17.3%,?,?,-11.6%,?,22.4µM*
COC(=O)c1c(NC(=O)C2CC=CCC2C(=O)O)sc(C(N)=O)c1C (centres undefined),-17.1%,14.1µM*,-20.0,?,?,2.8%
CCn1cc(/C=N/NC(=O)COc2cccc3cccnc23)c2ccccc21,-1.7%,?,-5.6,?,?,12.6µM*
C#CCOCCOCCOCCNc1nc(N2CCN(C(=O)[C@H](Cc3ccc(O)cc3)n3cc([C@@H](N)C(C)CC)nn3)CC2)nc(N2CCN(C(=O)[C@H](Cc3cc4ccccc4[nH]3)n3cc([C@@H](N)C(C)CC)nn3)CC2)n1 (some centres undefined),-13.4%,28.2µM*,?,-24.6%,-9.2%,25.1µM*
CN(C)c1ccc(NC(=O)CSc2nc3c(c(=O)[nH]2)CCCC3)cc1,?,?,/,-1.6%[11.6 µM],79.4µM*,?
O=C(O)/C(=C\c1ccc(Cl)c([N+](=O)[O-])c1)c1ccc(S(=O)(=O)N2CCCCC2)s1,-31.7%,?,-23.7,-3.6%[11.6 µM],79.4µM*,?
CCOc1ccccc1NC(=O)Cn1nc(-c2ccco2)ccc1=O,-5.7%,19.5%,?,-7.1%,2.5%,-0.7%
Cc1nc2scc(C)n2c(=O)c1S(=O)(=O)Nc1ccc(OC(F)(F)F)cc1,9.3%,44.0%,1.0,-1.5%,-15.0%,-2.3%
CCN1C(=O)[C@H]2[C@@H](c3ccc(-c4ccc(Cl)c(Cl)c4)c(OC)c3)N[C@@](C)(C(=O)OC)[C@H]2C1=O,3.2%,?,-60.0*,8.0%,-11.8%,/
CCOc1cc(/C=C(/C#N)c2nc3ccccc3[nH]2)ccc1Oc1ccc([N+](=O)[O-])cn1,-8.2%,125.5%,/,-13.8%,-11.2%,?
COC(=O)[C@@H]1C[C@@]2(Br)c3ccccc3N(S(=O)(=O)c3ccccc3)[C@H]2N1C(=O)OC,-1.1%,89.1µM*,-1.9,-11.5%[11.6 µM],-16.7%,/
COc1ccc(C(=O)COC(=O)c2cc([N+](=O)[O-])ccc2N2CCOCC2)c(OC)c1,-16.8%,79.4µM*,-23.5,3.8%[11.6 µM],?,/
CN(C)Cc1cc(O)c(CN(C)C)cc1O,15.8µM*,7.08µM*,-4.6,2.0%[11.6 µM],79.4µM*,10µM*
O=C(CSc1ncccn1)N1CCCc2ccccc21,-6.0%,112.8%,-3.5,9.8%,-20.7%,15.0%
COc1ccc(Cl)cc1Cn1c(C)c(C(=O)NCc2cccc([N+](=O)[O-])c2)sc1=O,/,/,-1.1,-4.0%[57.1 µM],/,/
CCn1c(C)nc2cc(C(=O)N/N=C/c3ccc(N4CCOCC4)cc3)ccc21,-16.6%,?,0.0,-5.3%,-18.0%,22.4µM*
CS(=O)(=O)c1ccc(Cl)c(NC(=O)C2CC(=O)N(Cc3ccco3)C2)c1 (centres undefined),?,79.4µM*,0.8,1.5%[11.6 µM],-25.6%,/
O=S(=O)(Nc1ccc(N=Nc2ccc(O)c3ccccc23)cc1)c1ccccc1,-13.6%,24.8%,-19.7,-20.0%,?,3.9%
CC(C)C1N(C(=O)CN2CCCCC2)CCN1S(=O)(=O)c1ccccc1 (centres undefined),-0.5%,16.8%,3.7,-1.4%,-8.2%,-1.9%
SMILES,POLK inh,POLI inh,PI5P4K alpha inh,WRN helicase inh,POLH inh,Pol beta inh
COc1cccc(CNC(=O)CCC(=O)N2CC(C)Sc3ccccc32)c1 (centres undefined),-11.6%,-6.0%,/,/,-8.4%,29.5%
CCOC(=O)N1CCN(c2cc(NCCC(=O)O)c3c4c(onc24)-c2ccccc2C3=O)CC1,17.8µM*,?,?,-19.3%[57.1 µM],3.16µM*,25.1µM*
CC1=C(C(=O)N(C(C)C)C(C)C)CC(CC(=O)NC2CC2)C(=O)N1CCCN1CCCC1=O (centres undefined),/,/,4.5,-10.2%,/,/
CN(C)c1ccc(/C=C/C=C2/SC(=S)N(c3ccccc3)C2=O)cc1,-3.7%,?,?,?,0.3%,37.1%
CC(=O)Nc1nonc1-c1nc2ccccc2n1N(C(C)=O)C(C)=O,-17.1%,?,?,-25.3%[57.1 µM],?,35.5µM*
COc1cc2c(cc1OC)n(CC(=O)NC1CCCCCC1)n1c(C)cc(=O)nc21,-3.6%,-19.7%,-4.7,-5.9%,?,28.1%
O=[N+]([O-])c1ccc(/C([O-])=C(/C(=S)NCc2ccco2)[n+]2ccccc2)cc1,-17.6%,39.2%,-14.1,6.3%,-15.1%,20µM*
Cc1ccc2nc(SCC(=O)c3ccccc3)nc(=O)n2c1,4.1%,17.2%,0.0,-10.1%,-11.0%,/
CCCCCCCCCCCCN1[C@@H](CC(=O)O)c2cc(C(F)(F)F)ccc2S1(=O)=O,?,?,?,-31.3%,44.7µM*,/
COc1ccc2c(COC(=O)CC3Sc4ccccc4NC3=O)cc(=O)oc2c1 (centres undefined),-22.7%,?,?,-12.8%[11.6 µM],20µM*,35.5µM*
CN(C)C(=O)CCc1nc2sc3c(c2c(=O)[nH]1)CCCC3,-4.8%,-6.6%,4.4,-7.5%,-15.2%,-0.5%
CCOC(=O)C1=C(C)N(Cc2ccccc2)C(=O)NC1c1ccccc1OS(=O)(=O)c1ccccc1[N+](=O)[O-] (centres undefined),5.7%,14.0%,-0.9,0.4%,-14.9%,/
COC(=O)CCC(=O)OC1(C)C(=O)C2=CN(CCCCO)C(c3ccc(OC)cc3)=CC2=C(Br)C1=O (centres undefined),/,/,/,/,/,-13.1%
CCC(CC)NC(=O)Cc1ccc(S(=O)(=O)N2CCOCC2)s1,-18.5%,?,?,-26.3%,10µM*,?
C=CCn1c(SCc2ccc3c(c2)OCO3)nc2scc(-c3ccco3)c2c1=O,?,?,-62.5*,?,2.9%,17.8%

# Source: PubChem BioAssay (National Center for Advancing Translational Sciences (NCATS))
